Nrf2 ARE act = activators of Nrf2 (ARE) signaling; AREc32 ARE-luciferase reporter (MCF7-derived line), luminescence, 24 h; Potency, µM (highest dose often 46.1 µM), usual class: activators; actives 0.31% (n = 410,000); note: nearly all actives have a fitted effect of over 65% in size
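AREc32 cells carrying an ARE-driven firefly luciferase reporter were seeded at 1000 cells/well in OPTI-MEM with 5% FBS, then exposed to compound for 24 hr at 37 deg C. Luminescence was read with Steady-Glo after 30 min at RT.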
A549 tox-1 = kills or reduces viability of A549 cells in Nrf2 counter-screen; A549 ARE-Fluc cells, CellTiter-Fluor viability, 18-24 h; Potency, µM (titrated, usually from 46 µM), actives largely listed as inhibitors; actives 0.16% (n = 390,000)
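Cytotoxicity counterscreen: CellTiter-Fluor fluorescence was measured in A549 ARE_Fluc cells after 18-24 h of compound exposure in a concentration series. The subsequent BugLite luminescent read reports ARE-luciferase activity.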
12-LOX inh = inhibitors of human 12S-lipoxygenase ALOX12; P18054; purified 12hLO, xylenol orange hydroperoxide absorbance; Potency, µM (doses to about 108 µM), most hits filed as inhibitors; actives 1.1% (n = 580,000); AID 1671190
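Purified human 12hLO at 150 nM in 25 mM Hepes, 0.01% Triton X-100, pH 7.0, preincubated 15 min at room temperature with compound. Reaction started with 40 uM arachidonic acid, 30 min at room temperature. Hydroperoxide measured by Fe-xylenol orange, 573/405 nm absorbance ratio.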
Nrf2 inh = Nrf2 pathway inhibition. Potency, µM (series often up to 46 µM), hits mostly inhibitors. A549 ARE-Fluc reporter, luciferase luminescence, 18-24 h. actives 2.1% (n = 360,000); note: nearly all actives have a fitted effect of over 60% in size
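In this cell-based qHTS, ARE-driven firefly luciferase in A549 cells reports Nrf2 activity; the luminescent signal after BugLite lysis is the measured value, with a prior CellTiter-Fluor read for cell health.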
ERG-DNA inh = ERG Ets/DNA interaction inhibition; P11308; fluorescence polarization, His-ERG Ets domain / labelled DNA; Potency, µM (top dose mostly 76.9 µM), most hits filed as inhibitors; actives 0.028% (n = 370,000); AID 624246; active = well fitted inhibition curve with a large enough effect in the polarisation, with a control signal flat; inconclusive = small, poorly fitted or top-dose-only effect, or effect the other way, or a change in a side signal; inactive = no such curve, though single readings can be large or run the other way; the % refers to the polarisation;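 note: polarization taken with two DNA probes labelled with fluorescein and Texas red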
Target sequence (P11308 whole entry, looked up, the tested form may be a part): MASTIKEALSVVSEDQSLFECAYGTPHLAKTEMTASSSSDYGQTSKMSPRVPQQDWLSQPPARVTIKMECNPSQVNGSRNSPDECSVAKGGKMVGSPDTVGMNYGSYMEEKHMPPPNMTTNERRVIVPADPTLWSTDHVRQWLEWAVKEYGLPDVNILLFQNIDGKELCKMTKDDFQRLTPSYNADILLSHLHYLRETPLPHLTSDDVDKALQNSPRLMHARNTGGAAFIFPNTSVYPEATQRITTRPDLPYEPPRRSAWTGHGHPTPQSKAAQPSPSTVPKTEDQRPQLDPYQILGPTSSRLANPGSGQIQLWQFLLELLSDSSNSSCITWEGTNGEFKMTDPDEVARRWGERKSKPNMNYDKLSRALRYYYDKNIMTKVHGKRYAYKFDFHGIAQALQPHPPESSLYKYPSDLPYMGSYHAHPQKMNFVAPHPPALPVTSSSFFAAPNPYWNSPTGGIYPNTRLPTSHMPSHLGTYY
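His-tagged ERG Ets domain (1 uM in the protein solution; 300mM KCl, 50mM Tris-HCl, 1mM EDTA, 1mM DTT, pH 7.5) received compound, then a probe mix of 5 nM fluorescein-DNA and 100nM Texas-615-DNA. Fluorescence polarization was read for both dyes.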
LDHA inh = inhibitors of human lactate dehydrogenase A. P00338. purified LDHA, NADH/diaphorase-resazurin fluorescence; active compounds read low. activity change, % (values are at about 110 or 230 µM). actives 0.15% (n = 480,000); in the data active = activity change below about -30%; inconclusive = mostly about -25% to -30%
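LDH5 2 nM; NADH 0.06 mM, pyruvate 0.2 mM; 200 mM Tris pH 7.4, EDTA, Tween-20; 5 min RT. Detection: diaphorase 0.133 mg/mL + resazurin 37 µM, fluorescence ex540/em590 at 0 and 20 min; normalized to enzyme-free and DMSO wells.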
FLuc counter 3 = counter-screen for Nrf2 inhibitors: firefly luciferase enzyme inhibition. shares compounds with Nrf2 inh. actives 4% (n = 1,400). Potency, µM (highest dose often 57.5 µM), hits mostly inhibitors. purified firefly luciferase, luminescence inhibition; note: nearly all actives have a fitted effect of over 65% in size
A549 tox-2 = toxic to A549 ARE-Fluc cells in Nrf2 counterscreen | actives 2% (n = 1,400) | A549 ARE-Fluc cells, cytotoxicity counterscreen | AID 720523 | shares compounds with Nrf2 inh | Potency, µM (series often up to 46.1 µM), actives largely listed as inhibitors;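 note: cells exposed to compounds for 18 to 24 hours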
ARE-Fluc inh = Nrf2 inhibition confirmed, A549 ARE-luciferase. shares compounds with Nrf2 inh. A549 ARE-firefly luciferase reporter, luminescence. Potency, µM (top dose mostly 46.1 µM), hits mostly inhibitors. actives 74% (n = 1,400). AID 720524; note: nearly all actives have a fitted effect of over 65% in size
Hits are given with their value; – = inactive; ? = inconclusive; · = no result given; [ ] = remark or other dose. In the library only some 2.7% were active in any assay of this set; here they are far more common. Unless noted, calls come from the whole dose curve; as a rule, active = well fitted curve in the direction sought with a large enough effect; inconclusive = small, poorly fitted or top-dose-only effect, or another doubt; inactive = no such curve, though single readings can be large; an effect the other way counts as inactive or inconclusive.

SMILES	Nrf2 ARE act	A549 tox-1	12-LOX inh	Nrf2 inh	ERG-DNA inh	LDHA inh	FLuc counter 3	A549 tox-2	ARE-Fluc inh
COc1ccc(Nc2nnc(SC(C(=O)Nc3cc(C)ccc3C)c3ccccc3)s2)cc1 (configuration not stated)	–	–	?	8.2µM	–	–	–	–	–
COc1cc(F)ccc1-c1nc(-c2c(C)noc2C)cc2[nH]c(C)cc12	·	·	–	·	·	·	·	·	·
COc1cc(C(=O)/C(=C/c2ccncc2)c2nc3ccccc3o2)cc(OC)c1OC	·	·	?	·	·	–	·	·	·
CCN(CC)C1=CC(=[N+]2CCCC2)CC(C)(C)C1	–	–	?	8.2µM	–	–	–	–	6.5µM
COc1ccc(C)cc1NC(=O)Cn1c(=O)cc(C)c2c(C)nn(C)c21	–	–	–	5.8µM	–	–	–	–	2.31µM
CCCCNc1cc(C(=O)O)cc(S(N)(=O)=O)c1Oc1ccccc1	–	–	–	5.8µM	–	–	–	–	6.5µM
Cc1cc(NS(=O)(=O)c2ccc(NC(=S)NC(=O)c3ccncc3)cc2)no1	–	–	–	–	–	–	·	·	·
Cc1noc(CSc2ccc(C(=O)N3CCc4ccccc43)cc2)n1	·	·	–	·	·	–	·	·	·
COc1ccc(CN(C)C(=O)Cc2ccc(OC)c(S(=O)(=O)N3CCOCC3)c2)cc1OC	–	–	–	–	–	–	·	·	·
O=S(=O)(c1ccc(F)cc1)N(Cc1cccnc1)C1CC1	·	·	–	·	·	–	·	·	·
COC(=O)c1ccc(C(=O)NC2CCCc3c2cnn3-c2ccccc2F)nc1 (configuration not stated)	–	–	–	–	–	–	·	·	·
COc1ccc([C@H]2C[C@@H](O)[C@H](n3cc(C4CC4)nn3)CN2C(=O)c2cccs2)cc1	–	·	–	·	·	–	·	·	·
CC(C)(C)c1ccc(-c2noc(CCC(N)=O)n2)cc1	–	–	–	0.13µM	–	–	3µM	–	0.16µM
Cc1ccc(C(=O)OCC(=O)NC(=O)c2cccn2C)cc1	–	–	–	1.3µM	–	–	–	–	1.6µM
Cc1cc[n+](CCC2CCCCC2)c2ccccc12	·	·	·	·	·	·	–	–	?
CC1=C(C(=O)Nc2ccccc2)C(c2cccc(Cl)c2)n2ncc(C(=O)Nc3cccc(C)c3)c2N1 (configuration not stated)	·	·	–	·	·	–	·	·	·
COc1ccc(-c2ocnc2C(=O)Nc2ccccc2C)cc1	·	·	–	·	·	–	·	·	·
COc1cc2c(cc1OC)/C(=C/S(=O)(=O)c1ccc(C)c(C)c1)NCC2	·	·	?	·	·	–	·	·	·
Cc1cc(F)ccc1S(=O)(=O)N(Cc1nccn1C)C1CC1	·	·	?	·	·	–	·	·	·
CC(C)CC(=NNC(=O)c1ccncc1)c1cc(Cl)ccc1O	–	?	–	6.5µM	–	–	–	–	6.5µM
O=S(=O)(c1ccc(-c2csc(NC3CCCC3)n2)cc1)N1CCCC1	·	·	?	·	·	–	·	·	·
CC(C)(C)C(=O)/C=c1/[nH]c(=O)/c(=C/c2c(F)c(F)c(F)c(F)c2F)s1	·	·	?	·	·	–	·	·	·
Cc1ccc(NC(=O)COc2cccnc2[N+](=O)[O-])cc1S(=O)(=O)N1CCCCC1	–[9.22 µM]	?	–	7.31µM	–	–	–	–	?
COCCNC(=O)C1CCN(C(=O)c2cc3sccc3n2Cc2ccc(Cl)cc2)CC1	–	?	–	8.2µM	–	–	–	–	5.8µM
O=C(Nc1cccc(-c2cc3cc(F)ccc3[nH]2)c1)C1CC1	·	·	–	·	·	–	·	·	·
SMILES	Nrf2 ARE act	A549 tox-1	12-LOX inh	Nrf2 inh	ERG-DNA inh	LDHA inh	FLuc counter 3	A549 tox-2	ARE-Fluc inh
Cc1csc2ncnc(NC3CCN(Cc4ccccc4)CC3)c12	–	–	–	9.2µM	–	–	–	–	4.11µM
N#CC1(NC(=O)CSc2nc(-c3cccs3)nc3ccccc23)CCCCC1	·	·	?	·	·	–	·	·	·
CCN(CC)c1ccc(/C=C/c2ccnc3ccccc23)cc1	·	·	·	·	·	–	?	–	14.6µM
COC(=O)/C=C/c1ccccc1	·	·	–	·	·	·	·	·	·
CN(C)c1ccc(-c2n(C)c3ccccc3[n+]2C)cc1	–	–	–	0.29µM	·	–	–	–	?
COc1cccc(C(=O)Nc2ccc3oc(-c4cccc(Cl)c4)nc3c2)c1	·	·	?	·	·	–	·	·	·
CCOC(=O)c1cc(-c2ccccc2)nn1Cc1cc(CC)no1	–	–	–	–	–	–	·	·	·
NS(=O)(=O)c1ccc(N2N=C(c3ccccc3)CC2c2ccccc2Br)cc1 (configuration not stated)	–	–	–	?	–	–	·	·	·
Cc1nc2ccc(C(=O)NCc3ccncc3)cc2nc1C	·	·	–	·	·	–	·	·	·
